Screening data deposited in PubChem by The Scripps Research Institute Molecular Screening Center.
Only some compounds are listed: those with a hit (about 3.5% of all), similar ones and a draw of the others.
TEAD-YAP inh – TEAD-YAP interaction inhibition. inhibition, % at 9.12 µM. AID 1259422. HEK-TIYL cells, TEAD-Gal4/YAP UAS-luciferase luminescence. 640,000 compounds, 1.4% hits; in the data active = inhibition above about 32%;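 note: 0% = median of test compound wells and 100% = reference inhibitor wells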
MITF inh – human MITF inhibition, primary screen | 650,000 compounds, 0.91% hits | inhibition, % at 2.6 µM | AlphaScreen MITF homodimerization, bead proximity signal | AID 1259374; in the data active = inhibition above about 50%;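 note: 0% = vehicle wells with protein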
GPR151 activ – human GPR151 activation; 650,000 compounds, 1% hits; activation, % at 11.2 µM; Q8TDV0; PathHunter beta-arrestin GPR151 cells, luminescence; in the data active = activation above about 4.9%;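 note: 0% = median of compound wells and 100% = cells with positive control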
FBW7 act – human FBW7 E3 ligase activation, primary screen. 650,000 compounds, 0.13% hits. normalized activity (activation), % at 26.1 µM. AID 1259310. AlphaScreen FBW7–phospho-cyclin E peptide binding, activator screen. Q969H0; in the data active = normalized activity above about 1.9%;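 note: purified mutant Fbw7 with reduced substrate affinity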
Target sequence (Q969H0 whole entry, looked up): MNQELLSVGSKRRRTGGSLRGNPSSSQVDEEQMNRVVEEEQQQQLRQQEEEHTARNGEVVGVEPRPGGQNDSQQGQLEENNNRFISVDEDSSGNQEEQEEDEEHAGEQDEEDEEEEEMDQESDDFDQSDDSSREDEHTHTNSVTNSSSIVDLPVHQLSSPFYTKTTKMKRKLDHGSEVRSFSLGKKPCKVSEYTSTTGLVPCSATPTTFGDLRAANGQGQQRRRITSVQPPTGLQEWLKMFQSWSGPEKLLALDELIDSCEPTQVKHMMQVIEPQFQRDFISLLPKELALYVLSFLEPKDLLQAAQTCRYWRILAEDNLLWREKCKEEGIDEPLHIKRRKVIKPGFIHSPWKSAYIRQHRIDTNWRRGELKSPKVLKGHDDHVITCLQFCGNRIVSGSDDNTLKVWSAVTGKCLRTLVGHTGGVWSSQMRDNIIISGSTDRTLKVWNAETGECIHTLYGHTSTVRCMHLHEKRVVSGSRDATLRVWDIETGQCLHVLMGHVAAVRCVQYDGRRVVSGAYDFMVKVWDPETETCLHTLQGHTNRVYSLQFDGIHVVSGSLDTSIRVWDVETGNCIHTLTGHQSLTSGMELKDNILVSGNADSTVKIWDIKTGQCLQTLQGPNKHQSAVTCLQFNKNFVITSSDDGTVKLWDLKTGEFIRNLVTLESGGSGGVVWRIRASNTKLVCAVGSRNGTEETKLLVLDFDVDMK
Active calls of the source: *.

SMILES | TEAD-YAP inh | MITF inh | GPR151 activ | FBW7 act
O=C(OC(c1ccccc1)c1nccc2ccccc12)c1ccccc1 (configuration not stated) | 72* | 9 | 0 | 0
O=C(NCCCc1cccnc1)c1ccc(-n2cc(NC(=O)C3CCOC3)cn2)cc1 (configuration not stated) | 32* | 16 | -1 | 0
Cc1ccccc1CC(=O)Nc1cnc2cnc(-c3cnn(C)c3)cn12 | -1 | -6 | 0 | 0
Cc1cccc(NC(=O)c2sc3nc(C)cc(C(F)(F)F)c3c2N)n1 | 48* | 9 | 1 | 0
CCc1cc(-c2[nH]ncc2-c2ccc3c(c2)OCCO3)c(O)cc1OC | 63* | 9 | 1 | 0
Cc1ccc(C(=O)Nc2ccc(S(=O)(=O)Nc3nccs3)cc2)cc1 | -1 | -1 | 0 | 0
Cc1nc2ccccn2c1-c1csc(Nc2ccc(O)cc2)n1 | 31 | -1 | 2 | 0
CCOc1cccc(C(=O)Nc2ccc3c(c2)OCCO3)c1 | 58* | 2 | -6 | 0
CCn1c(SCC(=O)Nc2nccs2)nnc1-c1ccccc1O | -6 | 2 | 1 | 0
NC(=S)N/N=C/c1ccc(OCc2ccccc2)cc1 | 20 | -3 | -1 | 0
CN(C)c1ccnc2sc(C(N)=O)c(N)c12 | 53* | 11 | -1 | 0
O=C(/C=C/c1ccco1)Nc1ccc(S(=O)(=O)N2CCCCCC2)cc1 | 2 | -6 | -1 | 0
Cn1cc(-c2ccc3cnc(Nc4ccc(-n5cnc(-c6ccc(=O)[nH]c6)n5)cc4)nc3c2)cn1 | 40* | 20 | -2 | 1
CCN1CCN(c2ncn(-c3ccc(Nc4nccc(-c5cncc(N6CCOCC6)c5)n4)cc3)n2)CC1 | 60* | 6 | 2 | 0
O=C(N/N=C/c1cc(Cl)ccc1O)C(=O)Nc1ccccc1OC(F)(F)C(F)F | 79* | -6 | 1 | 0
O=C(Nc1ccc(Br)cc1)c1ccc(F)c(S(=O)(=O)NCC2CCCO2)c1 (configuration not stated) | 50* | 1 | 1 | 0
O=C(/C=C/Nc1ccc(F)cc1Br)c1ccccc1 | 86* | 6 | -4 | 0
CN(Cc1nc(-c2cccnc2)no1)C(=O)CC1C(=O)NCCN1Cc1ccccc1F (configuration not stated) | 0 | 10 | 1 | 0
Cc1ccc(CN2CCN(/N=C/c3ccc(O)c(O)c3)CC2)cc1 | 6 | 55* | 1 | -1
COc1ccc(C(=O)n2cccn2)cc1[N+](=O)[O-] | -5 | 19 | -1 | 2
COc1ccc(C2(CNC(=O)Cc3ccc(F)cc3)CCCC2)cc1 | 0 | -6 | 0 | 0
Cc1cccc(-n2ncc3c(NC4CCCCCC4)ncnc32)c1 | 47* | 4 | 1 | 0
CCCCC(=O)NC(c1ccc(Cl)cc1Cl)c1ccc2cccnc2c1O (configuration not stated) | 46* | 17 | 1 | -1
CCCCNC(=O)CCN(Cc1c(Cl)cccc1Cl)S(=O)(=O)c1ccc(C)cc1 | 14 | -6 | 1 | 0
O=c1oc2ccccc2cc1-c1cn(-c2ccc(F)cc2)c(=S)[nH]1 | 72* | -11 | -1 | 0
SMILES | TEAD-YAP inh | MITF inh | GPR151 activ | FBW7 act
CCn1c(Sc2ccc([N+](=O)[O-])cc2C=O)nnc1-c1ccco1 | 51* | -5 | 0 | 0
COc1ccc(C)cc1NC(=O)NCCNc1cc(-n2nc(C)cc2C)ncn1 | 51* | 0 | 0 | 0
O=C1OC(/C=C/c2cccc(Cl)c2Cl)=NC/1=C\c1ccccc1Cl | -5 | -9 | -1 | 0
Brc1cnc(NC2CCN(Cc3ccccc3)CC2)nc1 | 44* | -2 | -1 | 0
CCC(=O)NC(N1CCOCC1)C(Cl)(Cl)Cl (configuration not stated) | 1 | 1 | 0 | 0
O=C1OC(c2ccc(-c3ccccc3)cc2)=N/C1=C\c1ccc(Br)cc1 | -2 | 7 | 3 | 0
Cc1ccc(NC(=O)NC23CC4CC(CC(C4)C2)C3)cc1NC(=O)NC12CC3CC(CC(C3)C1)C2 | 0 | 1 | 0 | 0
COc1ccccc1-c1ccc(N2CCN(C(=O)COc3ccccc3)CC2)nn1 | 5 | -11 | -1 | 7.6*
CN1CCN(c2ccc(-c3nc(NCCCN4CCCC4=O)c4ncn(-c5ccsc5)c4n3)cc2)CC1 | 35* | -7 | 0 | 0
CCCCC(CC)CNC(CC(=O)Nc1cc(C)cc(C)c1)C(=O)O (configuration not stated) | 11 | 5 | 0 | 0
Cc1csc(-c2cnn3c(N4CCN(C)CC4)ccnc23)c1 | 32* | -13 | -1 | 0
Cc1cc(Nc2nc3ccccc3[nH]c2=O)n(-c2ccc([N+](=O)[O-])cc2)n1 | 59* | 2 | 0 | 0
Cc1[nH]c2ccccc2c1/C=N/NC(=O)c1ccccc1O | -10 | 15 | 0 | 0
Cc1ccc(/C=N/NC(=O)c2n[nH]c3c2CCCC3)cc1 | 18 | 10 | -1 | 0
CNc1cc(N2CCN(S(=O)(=O)c3ccccc3)CC2)ccc1[N+](=O)[O-] | 5 | 2 | 1 | 0
COc1cccc(/C=N/Nc2nnc3c(n2)[nH]c2ccccc23)c1 | -31 | 17 | 0 | 0
COc1cc([C@@H]2c3cc4c(cc3[C@H](O)C3COC(=O)[C@@H]32)OCO4)cc(OC)c1OC (some centres not stated) | 55* | -1 | 1 | 0
COc1ccc(CCNc2nnc(Sc3nnnn3-c3ccccc3)s2)cc1OC | 54* | 1 | 1 | 0
N#C/C(=C\c1ccc(N2CCOCC2)cc1)c1nc2ccccc2s1 | 39* | 15 | -1 | 0
CC1=NN(c2cccc3ccccc23)C(=O)C1 | 8 | 10 | -1 | -2
CCCC(=O)N(CC)c1ccccc1C | -2 | 6 | 0 | 0
CCc1ccc(NC(=O)c2cnc(N3CCOCC3)nc2)cc1 | -1 | 5 | 0 | 1
N#CC1=C(N)Oc2cc(N)ccc2C1c1cccc([N+](=O)[O-])c1 (configuration not stated) | 40* | -2 | 1 | 0
O=C(c1ccco1)N1CCN(Cc2ccc(Br)cc2)CC1 | -2 | -2 | 2 | 0
O=C(CSc1nnc(-c2ccco2)c(-c2ccco2)n1)Nc1ccc(C(=O)O)cc1 | 1 | 73* | 0 | -1
CCOc1cc(C=O)ccc1OC(=O)c1cccc([N+](=O)[O-])c1 | 7 | 3 | -1 | 0
COc1ccc(-c2nc3ccccc3c(=O)n2-c2nc3ccccc3n2C)cc1 | 88* | -9 | 0 | 0
